Structures are written as SMILES. The panel holds about 83,000 compounds, 20% with a hit somewhere; the sample as a whole holds those more often.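 In brief: 96-well plates, 48 h treatment, single concentration, percent growth endpoint.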 Unmarked numbers belong to inactive results. Calls of active or inactive are those of the source. The calls were made as follows: active = growth percent below 10; inactive = the rest.

Results on 15 compounds are retold here after PubChem BioAssay (NCI).

Among the test systems are SN12C renal; UO-31 renal; TK-10 renal; ACHN renal; CAKI-1 renal; A498 renal; CCRF-CEM leukemia; MOLT-4 leukemia; SR leukemia.
Common to all, as to assay: NCI-60 one-dose screen, 48 h (100 = growth as untreated, 0 = no growth, -100 = all killed)
Conditions in all cases: 10 µM

With `N#Cc1ncc(-c2ccc(C(F)(F)F)cc2)c(NCc2cc(C(F)(F)F)cc(C(F)(F)F)c2)n1`, the growth was 21.8% in the experiment on SN12C renal; 26.1% in the experiment on UO-31 renal; 47.4% in the experiment on TK-10 renal; 0.868% (active) with ACHN renal; 17.9% in the experiment on CAKI-1 renal; 15.3% with A498 renal. Further, the figures for the growth in the experiment on CCRF-CEM leukemia, in the experiment with MOLT-4 leukemia and with SR leukemia were 10.5%, 21.9% and 12.1%, respectively.

Consider `CCOC1(OCC)OC(c2ccccc2)=C(C#N)C(/C=C\c2ccccc2)C1(OCC)OCC` (stereo not given), for which the growth in the experiment with SN12C renal was 81.3%; in the experiment on UO-31 renal, 74%; in the experiment on TK-10 renal it was 97.1%; with ACHN renal, 83.5%; with CAKI-1 renal it was 84.8%; in the experiment with A498 renal it was 83.7%. Further, the growth was 79.1% with CCRF-CEM leukemia, 81.7% with MOLT-4 leukemia and 52.8% in the experiment with SR leukemia.

Take `O=S(=O)(NCCCNc1nccc(-c2c(-c3ccc(F)cc3)nc3sccn23)n1)c1ccc2ccccc2c1`: the growth was 49.2% in the experiment on SN12C renal; 13.1% with UO-31 renal; 35.4% with TK-10 renal; 39% in the experiment with ACHN renal; 33.2% in the experiment on CAKI-1 renal; 62.4% in the experiment on A498 renal. In addition, the growth in the experiment with CCRF-CEM leukemia was 28.3%; in the experiment on MOLT-4 leukemia, 35%; with SR leukemia, 28.5%.

Regarding `COc1ccc(-c2nc(-c3nc4ccc(Cl)cc4[nH]3)c3ccccn23)cc1`, the growth in the experiment on SN12C renal is 52.7%; with UO-31 renal, -24.8% (active); with TK-10 renal it was -12.1% (active); in the experiment on ACHN renal it was 0.296% (active); in the experiment with CAKI-1 renal it was -13% (active); with A498 renal, -3.43% (active). The figures for the growth with CCRF-CEM leukemia, in the experiment with MOLT-4 leukemia and with SR leukemia were 82.7%, 74.4% and 40.3%, respectively.

As to `Fc1cc(C(F)(F)F)ccc1-c1cncnc1NC1CCCCCC1`, the growth is 89.7% in the experiment on SN12C renal; 79.9% in the experiment with UO-31 renal; 113% in the experiment on TK-10 renal; 91.5% in the experiment on ACHN renal; 85.5% with CAKI-1 renal; 49.6% with A498 renal. Moreover, the growth was 91.2% with CCRF-CEM leukemia, 98.1% in the experiment on MOLT-4 leukemia and 118% in the experiment on SR leukemia.

`CCCCCCN1C(=O)C2=C(c3ccc(Cl)cc3)Nc3c(c(C)nn3-c3ccccc3)C2c2ccccc21` (stereo not given): the growth is 91.2% with SN12C renal; 79.2% in the experiment on UO-31 renal; 107% with TK-10 renal; 97.1% with ACHN renal; 74.5% in the experiment with CAKI-1 renal; 87.5% in the experiment on A498 renal. Also, the growth was 85.8% in the experiment on CCRF-CEM leukemia, 73.4% with MOLT-4 leukemia and 76.3% with SR leukemia.

On to `CNc1ncc(-c2ccc(C(F)(F)F)cc2)c(NC2CCCCCC2)n1`, for which the growth with SN12C renal was 84%; with UO-31 renal, 38.4%; in the experiment with TK-10 renal, 83.5%; in the experiment with ACHN renal, 73.1%; with CAKI-1 renal, 60.9%; in the experiment on A498 renal, 83.4%. Besides, the figures for the growth with CCRF-CEM leukemia, in the experiment on MOLT-4 leukemia and with SR leukemia were 70.2%, 68.2% and 43.9%, respectively.

On to `CN(C)C=Nc1cc(Cl)ccc1Cl`, for which the growth in the experiment on SN12C renal is 97.7%; in the experiment on UO-31 renal, 100%; in the experiment on TK-10 renal it was 116%; in the experiment on ACHN renal, 109%; with CAKI-1 renal, 96.5%; in the experiment on A498 renal, 105%. Further, the figures for the growth with CCRF-CEM leukemia, in the experiment with MOLT-4 leukemia and in the experiment with SR leukemia were 97.4%, 108% and 108%, respectively.

For `COC(=O)C(C(C[N+](=O)[O-])c1ccccc1)=P(c1ccccc1)(c1ccccc1)c1ccccc1` (stereo not given), the growth is 100% with SN12C renal; 73.1% in the experiment with UO-31 renal; 97.2% with TK-10 renal; 93.9% in the experiment with ACHN renal; 84.3% in the experiment with CAKI-1 renal; 59.8% in the experiment on A498 renal. In addition, the values for the growth in the experiment with CCRF-CEM leukemia, in the experiment with MOLT-4 leukemia and in the experiment with SR leukemia were 77.1%, 90.3% and 14.6%, respectively.

For the compound `C#Cc1ccc(-n2c(/C=C/c3cc(OC)cc(OC)c3)nc3ncccc3c2=O)cc1`, the growth in the experiment with SN12C renal was 81.8%; in the experiment on UO-31 renal, 87.6%; with TK-10 renal, 81.6%; with ACHN renal, 67.1%; with CAKI-1 renal, 95.8%; in the experiment with A498 renal it was 91.9%. Further, the growth in the experiment with CCRF-CEM leukemia is 69%; in the experiment on MOLT-4 leukemia it was 58.3%; with SR leukemia it was 44.8%.

Turning to `ClC(Cl)(Cl)c1nc2nccnc2[nH]1`, the growth in the experiment on SN12C renal is 98%; in the experiment on UO-31 renal it was 80.4%; in the experiment on TK-10 renal, 119%; in the experiment on ACHN renal, 103%; with CAKI-1 renal, 87.2%; in the experiment on A498 renal, 107%. For the same compound, the growth is 96.7% with CCRF-CEM leukemia, 104% in the experiment with MOLT-4 leukemia and 102% in the experiment on SR leukemia.

For `COc1ccc(-c2nc(-c3nc4cc(Cl)c(Cl)cc4[nH]3)c3ccccn23)cc1`, the growth was 81.8% with SN12C renal; 36% in the experiment on UO-31 renal; 2.57% (active) with TK-10 renal; 28.5% in the experiment on ACHN renal; 43.5% with CAKI-1 renal; 41.5% in the experiment with A498 renal. Moreover, the growth with CCRF-CEM leukemia is 79.1%; in the experiment with MOLT-4 leukemia, 77.3%; with SR leukemia it was 45.6%.

For the compound `O=C(CCCCC(=O)Nc1ccc2c(c1)/C(=C/c1ccc[nH]1)C(=O)N2)NO`, the growth was 93.1% in the experiment with SN12C renal; 83.6% in the experiment with UO-31 renal; 86% with TK-10 renal; 101% in the experiment with ACHN renal; 97.8% with CAKI-1 renal; 50.8% in the experiment on A498 renal. In addition, the growth in the experiment on CCRF-CEM leukemia was 32.4%; in the experiment on MOLT-4 leukemia, 60.8%; in the experiment with SR leukemia, 45.4%.

Consider `CCC(=O)N1C/C(=C/c2ccc(Br)cc2)C(=O)/C(=C/c2ccc(Br)cc2)C1`, for which the growth in the experiment on SN12C renal was -48.8% (active); in the experiment with UO-31 renal it was -95.9% (active); in the experiment with TK-10 renal it was -31.2% (active); in the experiment with ACHN renal, -54.9% (active); in the experiment on CAKI-1 renal it was -25.9% (active); with A498 renal, -66.4% (active). Further, the figures for the growth in the experiment with CCRF-CEM leukemia, in the experiment on MOLT-4 leukemia and in the experiment on SR leukemia were -12% (active), -15.1% (active) and -35.6% (active), respectively.

For `CN(C)Cc1cn(-c2ncc(-c3ccc(C(F)(F)F)cc3)c(NC3CCCCCC3)n2)nn1`, the growth is 87.5% in the experiment on SN12C renal; 42.9% in the experiment with UO-31 renal; 85.2% with TK-10 renal; 92.1% with ACHN renal; 84.7% in the experiment with CAKI-1 renal; 76.9% in the experiment with A498 renal. Further, the growth in the experiment on CCRF-CEM leukemia is 80.6%; with MOLT-4 leukemia it was 74.8%; in the experiment with SR leukemia it was 39.6%.
